Each structure is given as a SMILES string. The campaign covered roughly 48,000 compounds. About 13,000 (27%) showed an effect of 50% or more. Some of the results follow.

In the assay the test system is Wolbachia pipientis. The assay is described as follows: Anti-Wolbachia Cell-Based Screen. It is filed as functional. Details: scale not given: in the data most compounds retested in dose-response had high values. The note with it: 5 µM.
For `Cc1n[nH]c(C)c1CNC(=O)c1cn(CCC2CCCCN2)nn1` (centres undefined), the “Percent Effect” value was -13.81%. On to `Cc1cc(F)ccc1OC1(C(=O)O)CCN(Cc2cccnc2)CC1`, for which the “Percent Effect” value is listed as 3.989%. The figure for `CCc1ccc2c(C3CN(S(C)(=O)=O)C3)ncn2c1` is 15.67%; for `COc1nn(C)c2c1CCCN(S(=O)(=O)c1ccccc1F)C2` it is 9.619%; for `COCc1c(Cl)cccc1NC(=O)NCc1cccc(N(C)C)n1` it is 23.29%. As for `O=C(Nc1ccc(CCN2CCC(O)CC2)cc1)Nc1cccnc1`, the figure is -10.88%. For the compound `CC(C)CN1CCS(=O)(=O)[C@@H]2CCN(S(=O)(=O)N(C)C)CC[C@@H]21.O=C(O)C(F)(F)F`, the “Percent Effect” value is given as -16.7%. As for `Cc1ccsc1CN1C[C@@H]2COC[C@]2(COCC(=O)N(C)C)C1.O=C(O)C(F)(F)F`, the figure is 107.4%. In the case of `Cc1cccc(CN(Cc2ccccc2)Cc2nccs2)n1`, the “Percent Effect” value amounted to -3.089%.

`c1ccc(CN2CCCC(CNc3ncnc4c3CCNCC4)C2)cc1` (centres undefined): the “Percent Effect” value is reported as 100.7%. As for `COCCN(Cc1ccc(F)cc1Cl)C(=O)c1ccncc1`, the figure is -4.791%; as for `COc1ccc(/C=C/CN2CCCC3(C2)CN(C)C(=O)O3)cc1` (centres undefined), -36.85%; as for `CN1C[C@@H](COCC2CC2)[C@H]2CCN(Cc3ccco3)CC[C@H]2C1=O.O=C(O)C(F)(F)F`, -15.86%. Take `CC1CN(c2ncnc3ccccc23)CCO1` (centres undefined): the “Percent Effect” value is on record as -1.794%. As for `COCCN1CCCn2cnc(CN(C)C(C)C)c2C1.O=C(O)C(F)(F)F.O=C(O)C(F)(F)F`, the figure is 1.891%; as for `Cn1ccnc1CN1CCCN(C(=O)c2ccc3c(c2)COC3)CC1`, -4.984%. The figure for `Cc1ccc(C)c(OCC(O)Cn2ncc3cnn(C)c(=O)c32)c1` (centres undefined) is -5.252%. On to `CN(C)c1ncccc1CNC(=O)N1CCCC1CN1CCCCC1` (centres undefined), for which the “Percent Effect” value is 7.687%. `Cc1cc2cc(C(=O)N3CC[C@H](O)[C@]4(CCCO4)C3)ccc2o1`: the “Percent Effect” value turned out to be 1.113%.

In the case of `CCc1cc(=O)[nH]c(SCc2ccccn2)n1`, the “Percent Effect” value amounted to 161.3%. For the compound `Cn1ccnc1CN1CCC2(CC1)COC2.O=C(O)C(F)(F)F`, the “Percent Effect” value stood at 97.83%. The figure for `CC(CNCC1(S(C)(=O)=O)CCOCC1)c1ccc(F)cc1` (centres undefined) is 6.37%; for `CC(=O)c1c(C)cc(C)c(Cn2ccnc2S(C)(=O)=O)c1C` it is -6.43%. As for `COc1ccc(OC)c(CN2CCCCCC2c2cccs2)c1` (centres undefined), the figure is -3.603%; as for `O=C(c1ccco1)N1CC[C@H]2[C@H]1CCN2S(=O)(=O)C1CC1`, -8.248%. As for `Cc1ccc(OCCCNC(=O)C2(C)CC(=O)N3C=CC=CC3=N2)cc1` (centres undefined), the figure is 121.9%; as for `CC1(c2ncc(CN3CCN(c4ncccn4)CC3)cn2)CCCCO1` (centres undefined), 136.6%. As for `Cc1noc(C)c1-c1nc(C2CCCN(C(=O)C(C)C)C2)ccc1CO` (centres undefined), the “Percent Effect” value turned out to be 110.5%.

Consider `O=C(NCCC(=O)N1CCCC1)C(OC1CCCC1)c1ccccc1` (centres undefined), for which the “Percent Effect” value was -0.3907%.

Turning to `CCN(CC)C(=O)N1CCN(Cc2cnc(C)nc2)[C@H]2CS(=O)(=O)C[C@H]21`, the “Percent Effect” value is 94.21%. The figure for `O=C(c1cc(COc2ccc3c(c2)OCO3)[nH]n1)N1CCCO1` is -2.662%; for `COc1ccccc1C1(CNc2ccnc(C(=O)N(C)C)c2)CC1` it is 15.85%; for `CC(c1cccc(-c2nccn2CCc2cn[nH]c2)c1)N(C)C` (centres undefined) it is 8.832%. `COc1ccc(C(=O)N(C)Cc2ncc(C)c(OC)c2C)c(OC)c1`: the “Percent Effect” value was determined as 77.44%.

Turning to `Cc1cnc(N2CCC[C@@H]3CN(S(C)(=O)=O)C[C@@H]32)nc1`, the “Percent Effect” value is 11.33%.

Take `CCN(Cc1ccc(Cl)s1)S(=O)(=O)CCOC`: the “Percent Effect” value is -12.02%. The figure for `COc1ccc(C(=O)NC2CC2)c(OC2CCN(C3CCC3)CC2)c1` is 0.9223%.

With `CCC(C)NC(=O)c1cncc(Br)c1` (centres undefined), the “Percent Effect” value was 12.99%. The figure for `COCCNC(=O)[C@@H]1CC[C@@H]2[C@@H](CCN2Cc2cnn(C)c2)O1` is -9.722%; for `CS(=O)(=O)NCC1CCCN(Cc2ccc(F)c3cccnc23)C1` (centres undefined) it is -1.722%.

Turning to `O=C1COc2ccc(S(=O)(=O)NCC3CCCO3)c3c2N1CCC3` (centres undefined), the “Percent Effect” value is -4.147%. As to `COc1ccc(S(=O)(=O)N2CCn3nc(C)nc3C2)cc1C`, the “Percent Effect” value is listed as -5.027%. As for `Cc1ccc(C(=O)NCCNC(=O)c2cncnc2C)cc1F`, the figure is -5.207%; as for `Cc1nc(O)cc(C2CCN(C(=O)c3ccsc3)CC2)n1`, -4.98%; as for `O=C(Cc1ccccc1)NCc1ccc(-c2ccccc2C(=O)O)cn1`, 101.1%. The figure for `CC(=O)c1cccc(NC(=O)Cn2cnc(-c3ccccc3)cc2=O)c1` is -1.653%; for `OC1(CN2CCC(Cc3ncccn3)CC2)CCOCC1` it is 87.8%. As for `Cc1ccccc1-c1noc(-c2ccc(N(C)C3CCOCC3)nc2)n1`, the figure is 1.469%. `CC(=O)N(C)C1CCN(C(=O)NCC(C)Cc2cccs2)CC1` (centres undefined): the “Percent Effect” value is given as 8.983%.

Take `CC(C)(C)OC(=O)N1CCCN(c2nnc(C3CC3)s2)CC1`: the “Percent Effect” value was determined as 1.365%. The figure for `C[C@@H]1CN(C(=O)CCc2nncn2C)C[C@@]1(O)C1CCC1` is -1.808%; for `O=C(c1cnccn1)N1CCc2onc(CN3CCCC3)c2C1` it is 10.5%. The figure for `O=C(CC1CC1)N1Cc2nccn2CC(COc2cccnc2)C1` (centres undefined) is 106%; for `COCCOCCNC(=O)N1CCN(c2ccccc2C#N)CC1` it is 9.744%.

The values are drawn from ChEMBL document CHEMBL3988442, “University of Dundee, Small-Polar-MMV Screening Library” (2021).
